According to PubChem BioAssay (NCATS):
Results filed as inconclusive are left out. Active and inactive are the calls of the source. Unless noted, calls come from the whole dose curve.

Assays:
[1] = qHTS for Inhibitors of the Functional Ribonucleoprotein Complex (vRNP) of Lassa (LASV) Arenavirus: LASV Primary Screen - GLuc reporter signal (AID 1347082; calls by dose curve; tested in HEK293 reporter line; note: nearly all actives have a fitted effect of over 60% in size)
[2] = qHTS for Inhibitors of the Functional Ribonucleoprotein Complex (vRNP) of Lassa (LASV) Arenavirus: Viability assay - alamar blue signal for LASV Primary Screen (AID 1347083; calls by dose curve; tested in HEK293 reporter line; note: nearly all actives have a fitted effect of over 80% in size)
[3] = qHTS for Inhibitors of the Functional Ribonucleoprotein Complex (vRNP) of Lymphocytic Choriomeningitis Arenaviruses (LCMV): Viability assay - alamar blue signal for LCMV Primary Screen (AID 1347085; calls by dose curve; tested in HEK293 reporter line; note: nearly all actives have a fitted effect of over 80% in size)
[4] = target: Nucleoprotein (Lymphocytic choriomeningitis virus (strain Armstrong)) (UniProt P09992); experiment: qHTS for Inhibitors of the Functional Ribonucleoprotein Complex (vRNP) of Lymphocytic Choriomeningitis Arenaviruses (LCMV): LCMV Primary Screen - GLuc reporter signal (AID 1347086); note: nearly all actives have a fitted effect of over 70% in size
Nucleoprotein (Lymphocytic choriomeningitis virus (strain Armstrong)), sequence (P09992 whole entry, looked up): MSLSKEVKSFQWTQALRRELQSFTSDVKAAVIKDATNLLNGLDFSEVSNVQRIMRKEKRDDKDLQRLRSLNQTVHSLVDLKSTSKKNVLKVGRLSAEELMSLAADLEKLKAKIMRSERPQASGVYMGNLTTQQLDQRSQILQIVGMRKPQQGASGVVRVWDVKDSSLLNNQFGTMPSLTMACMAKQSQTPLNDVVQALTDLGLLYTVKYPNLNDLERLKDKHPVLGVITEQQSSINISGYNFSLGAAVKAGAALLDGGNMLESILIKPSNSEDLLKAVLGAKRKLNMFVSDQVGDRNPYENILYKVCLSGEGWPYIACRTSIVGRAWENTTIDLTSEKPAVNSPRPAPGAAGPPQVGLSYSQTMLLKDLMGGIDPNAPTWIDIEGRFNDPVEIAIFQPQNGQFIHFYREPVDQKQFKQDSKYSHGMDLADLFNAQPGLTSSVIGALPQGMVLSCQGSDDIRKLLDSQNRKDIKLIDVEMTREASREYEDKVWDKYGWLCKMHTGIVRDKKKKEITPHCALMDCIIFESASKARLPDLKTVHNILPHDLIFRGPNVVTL

Measured: Potency
Note: series mostly up to about 57 µM.

O=C(CCCN1CCC(O)(c2cccc(C(F)(F)F)c2)CC1)c1ccc(F)cc1
inactive: [1] | [2] | [3] | [4]

O=C(OCC(O)CO)c1ccccc1Nc1ccnc2c(C(F)(F)F)cccc12 (stereo not given)
inactive: [1] | [2] | [3] | [4]

CCn1c(=O)c2c(nc(C=Cc3ccc(OC)c(OC)c3)n2C)n(CC)c1=O
inactive: [1] | [2] | [3] | [4]

CC(=O)Nc1ccn(C2COC(COC(=O)c3ccccc3)O2)c(=O)n1 (stereo not given)
inactive: [1] | [2] | [3] | [4]

Fc1ccc(C(c2ccc(F)cc2)N2CCN(C/C=C/c3ccccc3)CC2)cc1
inactive: [1] | [2] | [3] | [4]

NC(=O)CC[C@@H](N)C(=O)O
inactive: [1] | [2] | [3] | [4]

O=C(Cn1ccnc1[N+](=O)[O-])NCCO
inactive: [1] | [2] | [3] | [4]

C#CCN(C)CCCOc1ccc(Cl)cc1Cl
inactive: [1] | [2] | [3] | [4]

FC(F)(F)C(F)(F)C(F)(F)C(F)(F)C(F)(F)C(F)(F)C(F)(F)C(F)(F)Br
inactive: [1] | [2] | [3] | [4]

C#CC1(O)CC[C@H]2[C@@H]3CCC4=CCCC[C@@H]4[C@H]3CC[C@@]21C (stereo not given in full)
inactive: [1] | [2] | [3] | [4]

CCC1NC(=O)c2cc(S(N)(=O)=O)c(Cl)cc2N1 (stereo not given)
inactive: [1] | [2] | [3] | [4]

CCC(=O)c1ccc(O)cc1
inactive: [1] | [2] | [3] | [4]

OC(CN1CCC(Cc2ccc(F)cc2)CC1)c1ccc(Cl)cc1 (stereo not given)
inactive: [1] | [2] | [3] | [4]

O=C1OC2(c3ccc(O)cc3Oc3cc(O)ccc32)c2ccccc21
inactive: [1] | [2] | [3] | [4]

CC1(c2ccccc2)OC(C(=O)O)=CC1=O (stereo not given)
inactive: [1] | [2] | [3] | [4]

NC(N)=N/N=C/c1c(Cl)cccc1Cl
inactive: [1] | [2] | [3] | [4]

O=C(CCC1CCN(Cc2ccccc2)CC1)c1ccc2c(c1)NCCCC2
inactive: [1] | [2] | [3] | [4]

C[N+]1(C)CCC(=C(c2ccccc2)c2ccccc2)CC1
inactive: [1] | [2] | [3] | [4]

CC(=O)Nc1cccc(O)c1
inactive: [1] | [2] | [3] | [4]

NNC(=O)CP(=O)(c1ccccc1)c1ccccc1
inactive: [1] | [2] | [3] | [4]

O=C1OC(OC(=O)c2cccnc2Nc2cccc(C(F)(F)F)c2)c2ccccc21 (stereo not given)
inactive: [1] | [2] | [3] | [4]

Cc1nc(C2CCCCC2)c(-c2ccc(S(N)(=O)=O)c(F)c2)o1
inactive: [1] | [2] | [3] | [4]

CCCCC1(COC(=O)CCC(=O)O)C(=O)N(c2ccccc2)N(c2ccccc2)C1=O
inactive: [1] | [2] | [3] | [4]

CC(=O)/C=C/C=C1/C2CCC(C2)C1(C)C (stereo not given)
inactive: [1] | [2] | [3] | [4]

CCOC(=O)[C@@](C)(N)Cc1ccc(O)c(O)c1
inactive: [1] | [2] | [3] | [4]

N[C@H]1CN(c2c(F)cc3c(=O)c(C(=O)O)cn(C4C[C@@H]4F)c3c2Cl)CC12CC2 (stereo not given in full)
inactive: [1] | [2] | [3] | [4]

C[C@@H](O)[C@H](N)C(=O)O
inactive: [1] | [2] | [3] | [4]

CCN(CC)CC(=O)OCC(=O)[C@@]1(O)CC[C@H]2[C@@H]3CCC4=CC(=O)CC[C@]4(C)[C@H]3[C@@H](O)C[C@@]21C
inactive: [1] | [2] | [3] | [4]

CN1CCC(=C2c3ccccc3Sc3ccccc32)CC1
inactive: [1] | [2] | [3] | [4]

O=C(Oc1cccc2cccnc12)c1ccccc1
inactive: [1] | [2] | [3] | [4]

COc1ccc2c(c1)c(CC(=O)OCC(=O)O)c(C)n2C(=O)c1ccc(Cl)cc1
inactive: [1] | [2] | [3] | [4]

CCOC(=O)C1=C[C@]2(CC)CCCN3CCc4c(n1c1ccccc41)[C@@H]32
inactive: [1] | [2] | [3] | [4]

COc1cc(OC)cc(OC)c1
inactive: [1] | [2] | [3] | [4]

CC1(C)CO[C@@H](CC(=O)O)CN1
inactive: [1] | [2] | [3] | [4]

CC(Oc1c(Cl)cccc1Cl)C1=NCCN1 (stereo not given)
inactive: [1] | [2] | [3] | [4]
